For 8 compounds, Percent Effect results are on record in ChEMBL document CHEMBL3988442, “University of Dundee, Small-Polar-MMV Screening Library” (2021).

Common to all, as to design: scale not given: direction of the effect not stated beside the values
In assay [1] the target is Protein translocase subunit SecA (Escherichia coli (strain K12)) (UniProt P10408). The assay can be described thus: Assay to Identify E. coli SecA ATPase Inhibitors. Conditions: 30 µM. In kind it is functional.
Assay [2] has as its target T1, Ubiquitin-activating enzyme e1, putative (Leishmania donovani (strain BPK282A1)) (UniProt E9BSI1).
T1 sequence (whole entry): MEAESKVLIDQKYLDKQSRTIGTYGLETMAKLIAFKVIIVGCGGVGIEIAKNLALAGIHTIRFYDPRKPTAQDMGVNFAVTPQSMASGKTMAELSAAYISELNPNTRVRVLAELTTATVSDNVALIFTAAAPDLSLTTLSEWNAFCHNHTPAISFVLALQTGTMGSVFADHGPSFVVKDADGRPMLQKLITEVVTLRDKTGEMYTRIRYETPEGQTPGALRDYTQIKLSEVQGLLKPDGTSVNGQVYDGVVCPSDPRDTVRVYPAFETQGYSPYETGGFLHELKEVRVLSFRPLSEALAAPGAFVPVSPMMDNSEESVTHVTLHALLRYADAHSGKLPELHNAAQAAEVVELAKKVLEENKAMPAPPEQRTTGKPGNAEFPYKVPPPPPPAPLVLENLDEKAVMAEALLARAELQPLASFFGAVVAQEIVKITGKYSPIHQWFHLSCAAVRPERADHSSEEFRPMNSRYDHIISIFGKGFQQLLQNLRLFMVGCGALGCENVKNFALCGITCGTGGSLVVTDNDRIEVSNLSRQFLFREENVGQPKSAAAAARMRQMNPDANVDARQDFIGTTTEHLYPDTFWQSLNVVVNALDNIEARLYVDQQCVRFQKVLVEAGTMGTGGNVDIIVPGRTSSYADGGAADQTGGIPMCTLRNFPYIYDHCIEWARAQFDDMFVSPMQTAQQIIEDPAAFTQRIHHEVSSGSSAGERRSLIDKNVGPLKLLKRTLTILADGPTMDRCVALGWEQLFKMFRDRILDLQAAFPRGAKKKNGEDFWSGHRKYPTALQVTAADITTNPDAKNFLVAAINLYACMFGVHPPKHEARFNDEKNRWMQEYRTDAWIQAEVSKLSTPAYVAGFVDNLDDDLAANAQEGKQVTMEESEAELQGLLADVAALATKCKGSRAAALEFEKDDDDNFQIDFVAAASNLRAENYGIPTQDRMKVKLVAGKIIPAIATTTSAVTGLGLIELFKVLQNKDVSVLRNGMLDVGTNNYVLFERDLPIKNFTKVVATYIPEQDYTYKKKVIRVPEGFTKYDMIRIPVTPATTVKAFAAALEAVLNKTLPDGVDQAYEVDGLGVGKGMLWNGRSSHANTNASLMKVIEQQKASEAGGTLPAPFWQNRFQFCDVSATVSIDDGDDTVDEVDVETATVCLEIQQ
The assay can be described thus: Leishmania donovani Ubiquitin Activating Enzyme (LdE1). Format: functional. To be noted: 30 µM.

For assay [3], the target named is AMP-activated protein kinase, AMPK (Homo sapiens) (UniProt P54646+O43741+P54619+Q9UGJ0+Q9Y478+Q13131+Q9UGI9). Nature of the assay: AMP-dependent Kinase enzyme assay. An in vitro enzyme assay that detects ADP turnover that is directly proportional to AMPK activity. This uses naive AMPK that is activated during the assay with MK-8722. Format: functional. Conditions: 30 µM.

For assay [4], the target named is Sialic acid-binding Ig-like lectin 9 (Homo sapiens) (UniProt Q9Y336). The assay can be described thus: Hs-Siglec9 ALPHAscreen SOP 20170721. To be noted: 10 µM.
Sialic acid-binding Ig-like lectin 9 (Homo sapiens), sequence (Q9Y336 whole entry): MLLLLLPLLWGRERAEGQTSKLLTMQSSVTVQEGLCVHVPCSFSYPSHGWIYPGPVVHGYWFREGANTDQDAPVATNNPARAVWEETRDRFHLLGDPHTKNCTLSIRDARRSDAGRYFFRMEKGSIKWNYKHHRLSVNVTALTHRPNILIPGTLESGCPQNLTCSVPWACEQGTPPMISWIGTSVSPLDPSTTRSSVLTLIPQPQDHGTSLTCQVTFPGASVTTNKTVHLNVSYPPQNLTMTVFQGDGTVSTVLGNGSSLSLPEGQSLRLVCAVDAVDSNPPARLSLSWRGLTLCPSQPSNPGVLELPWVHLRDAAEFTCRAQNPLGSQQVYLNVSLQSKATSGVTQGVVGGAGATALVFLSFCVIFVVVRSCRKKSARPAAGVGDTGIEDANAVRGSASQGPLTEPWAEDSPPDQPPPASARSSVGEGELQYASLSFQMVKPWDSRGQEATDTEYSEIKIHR
The next assay has as its system Trypanosoma cruzi. Nature of the assay: Trypanosoma cruzi phosphomannomutase and mannose-1-phosphate guanylyltransferase assay. Format: functional. Conditions: 10 µM.
For assay [5], the target named is T2, Arginase-2, mitochondrial (Homo sapiens) (UniProt P78540).
T2 sequence (whole entry): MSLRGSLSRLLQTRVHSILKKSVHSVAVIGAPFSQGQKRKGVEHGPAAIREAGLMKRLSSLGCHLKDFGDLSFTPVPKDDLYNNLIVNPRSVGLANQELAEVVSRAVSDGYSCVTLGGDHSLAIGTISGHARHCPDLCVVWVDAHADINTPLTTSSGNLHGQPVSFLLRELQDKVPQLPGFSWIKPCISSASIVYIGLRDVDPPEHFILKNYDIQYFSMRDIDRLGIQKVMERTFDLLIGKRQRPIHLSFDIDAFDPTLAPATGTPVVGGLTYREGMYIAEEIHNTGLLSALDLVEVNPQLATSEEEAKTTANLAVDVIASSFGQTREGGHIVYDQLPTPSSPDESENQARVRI
The assay can be described thus: in vitro enzyme assay to detect the production of urea directly proportional to the activity of Arginase II. Further: in the data most compounds retested in dose-response had high values. Format: functional. To be noted: 33.3 µM.

Assay [6] addresses T3, Proteasome subunit beta (Trypanosoma cruzi) (UniProt O96673).
T3 sequence (whole entry): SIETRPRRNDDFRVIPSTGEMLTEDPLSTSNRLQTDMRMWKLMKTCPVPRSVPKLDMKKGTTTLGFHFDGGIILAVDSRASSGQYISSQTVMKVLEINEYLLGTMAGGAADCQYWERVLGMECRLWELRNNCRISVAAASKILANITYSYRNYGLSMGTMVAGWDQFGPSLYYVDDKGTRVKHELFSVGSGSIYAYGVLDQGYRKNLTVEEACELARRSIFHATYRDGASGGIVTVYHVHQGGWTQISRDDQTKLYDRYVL
Nature of the assay: Trypanosoma cruzi proteasome chymotrypsin-like activity (TcProtChymo) assay. Further: in the data most compounds retested in dose-response had high values. In kind it is functional. To be noted: 9.37 µM.

The species entered for the next assay is Homo sapiens. Nature of the assay: To identify inhibition of the IFN signalling (Jak-Stat) pathway via expression of an eGFP reporter gene under the control of an IFN-stimulated response element (ISRE) containing MxA promoter. Format: functional. To be noted: 30 µM.
Assay [7] addresses T4, Tyrosyl-tRNA synthetase, putative (Trypanosoma cruzi (strain CL Brener)) (UniProt Q4DSP6).
T4 sequence (whole entry): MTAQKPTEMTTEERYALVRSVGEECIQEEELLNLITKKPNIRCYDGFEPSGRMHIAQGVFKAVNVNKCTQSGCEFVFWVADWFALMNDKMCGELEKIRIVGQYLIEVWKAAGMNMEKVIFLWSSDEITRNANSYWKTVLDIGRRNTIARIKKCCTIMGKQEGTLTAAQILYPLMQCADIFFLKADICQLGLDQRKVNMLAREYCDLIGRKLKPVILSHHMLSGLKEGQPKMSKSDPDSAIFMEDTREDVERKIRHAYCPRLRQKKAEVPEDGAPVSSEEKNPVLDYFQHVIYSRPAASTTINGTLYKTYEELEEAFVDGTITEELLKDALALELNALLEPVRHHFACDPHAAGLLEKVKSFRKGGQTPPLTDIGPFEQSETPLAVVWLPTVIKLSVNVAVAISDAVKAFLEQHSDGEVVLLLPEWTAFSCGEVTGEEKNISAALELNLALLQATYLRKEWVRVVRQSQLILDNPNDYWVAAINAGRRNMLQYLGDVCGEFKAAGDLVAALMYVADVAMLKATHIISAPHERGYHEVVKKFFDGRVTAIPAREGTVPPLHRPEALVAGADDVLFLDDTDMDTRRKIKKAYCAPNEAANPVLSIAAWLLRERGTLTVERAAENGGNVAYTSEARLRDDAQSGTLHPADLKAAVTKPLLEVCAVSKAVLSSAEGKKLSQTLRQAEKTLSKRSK
Nature of the assay: Trypanosoma cruzi tyrosyl tRNA synthetase (TcYRS) _High Tyrosine SOP. Further: in the data most compounds retested in dose-response had high values. In kind it is functional. Conditions: 30 µM.

Assay [8] deals with T4, Tyrosyl-tRNA synthetase, putative (Trypanosoma cruzi (strain CL Brener)). The assay can be described thus: Trypanosoma cruzi tyrosyl tRNA synthetase (TcYRS) SOP. Format: functional. Conditions: 30 µM.
In assay [9] the target is Chromo domain-containing protein 1 (Saccharomyces cerevisiae (strain ATCC 204508 / S288c) (Baker's yeast)) (UniProt P32657). The assay can be described thus: ScCHD-1 Enzyme Inhibition Assay. Further: in the data most compounds retested in dose-response had high values. Format: functional. Conditions: 30 µM.
Chromo domain-containing protein 1 (Saccharomyces cerevisiae (strain ATCC 204508 / S288c) (Baker's yeast)), sequence (P32657 whole entry, the tested form may be a part): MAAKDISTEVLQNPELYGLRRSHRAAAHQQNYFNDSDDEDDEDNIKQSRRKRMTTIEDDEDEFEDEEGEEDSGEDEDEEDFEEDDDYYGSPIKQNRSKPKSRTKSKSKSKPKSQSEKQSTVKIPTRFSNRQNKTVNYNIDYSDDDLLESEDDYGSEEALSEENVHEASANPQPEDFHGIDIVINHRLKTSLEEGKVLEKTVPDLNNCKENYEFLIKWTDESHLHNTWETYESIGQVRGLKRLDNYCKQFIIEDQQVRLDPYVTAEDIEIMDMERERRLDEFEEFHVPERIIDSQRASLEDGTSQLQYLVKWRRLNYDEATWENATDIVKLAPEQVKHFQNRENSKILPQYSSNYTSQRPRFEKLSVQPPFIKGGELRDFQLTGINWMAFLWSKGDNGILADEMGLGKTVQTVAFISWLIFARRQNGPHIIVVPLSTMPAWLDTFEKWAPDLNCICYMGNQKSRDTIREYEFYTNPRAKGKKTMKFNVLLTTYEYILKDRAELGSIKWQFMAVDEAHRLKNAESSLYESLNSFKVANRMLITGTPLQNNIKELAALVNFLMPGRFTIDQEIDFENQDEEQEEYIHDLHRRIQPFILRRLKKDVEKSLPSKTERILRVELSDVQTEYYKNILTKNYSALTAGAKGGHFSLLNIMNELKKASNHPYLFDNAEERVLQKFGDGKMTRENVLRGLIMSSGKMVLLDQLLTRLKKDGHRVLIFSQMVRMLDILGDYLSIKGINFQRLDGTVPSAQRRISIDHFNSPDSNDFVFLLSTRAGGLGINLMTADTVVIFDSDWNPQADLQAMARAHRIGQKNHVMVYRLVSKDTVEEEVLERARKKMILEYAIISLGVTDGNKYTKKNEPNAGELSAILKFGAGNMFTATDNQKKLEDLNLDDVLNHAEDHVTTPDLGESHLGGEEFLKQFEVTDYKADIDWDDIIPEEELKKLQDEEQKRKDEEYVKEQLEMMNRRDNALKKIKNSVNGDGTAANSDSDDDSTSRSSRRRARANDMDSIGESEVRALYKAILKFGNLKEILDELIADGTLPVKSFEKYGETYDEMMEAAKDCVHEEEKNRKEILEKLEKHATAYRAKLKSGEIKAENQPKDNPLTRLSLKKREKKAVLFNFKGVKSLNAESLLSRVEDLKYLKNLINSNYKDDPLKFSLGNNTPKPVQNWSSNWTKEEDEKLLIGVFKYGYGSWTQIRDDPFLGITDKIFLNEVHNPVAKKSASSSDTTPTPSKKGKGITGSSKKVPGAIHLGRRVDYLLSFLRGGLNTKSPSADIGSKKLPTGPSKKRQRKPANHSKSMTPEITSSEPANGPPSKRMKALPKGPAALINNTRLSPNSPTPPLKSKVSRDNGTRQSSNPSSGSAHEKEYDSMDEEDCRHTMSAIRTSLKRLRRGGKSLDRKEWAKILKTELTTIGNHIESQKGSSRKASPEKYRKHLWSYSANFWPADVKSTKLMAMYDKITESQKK

SMILES strings stand for the structures. For some of these results: Potency and affinity values are given separately.

Protein translocase subunit SecA (Escherichia coli (strain K12)), sequence (P10408 whole entry): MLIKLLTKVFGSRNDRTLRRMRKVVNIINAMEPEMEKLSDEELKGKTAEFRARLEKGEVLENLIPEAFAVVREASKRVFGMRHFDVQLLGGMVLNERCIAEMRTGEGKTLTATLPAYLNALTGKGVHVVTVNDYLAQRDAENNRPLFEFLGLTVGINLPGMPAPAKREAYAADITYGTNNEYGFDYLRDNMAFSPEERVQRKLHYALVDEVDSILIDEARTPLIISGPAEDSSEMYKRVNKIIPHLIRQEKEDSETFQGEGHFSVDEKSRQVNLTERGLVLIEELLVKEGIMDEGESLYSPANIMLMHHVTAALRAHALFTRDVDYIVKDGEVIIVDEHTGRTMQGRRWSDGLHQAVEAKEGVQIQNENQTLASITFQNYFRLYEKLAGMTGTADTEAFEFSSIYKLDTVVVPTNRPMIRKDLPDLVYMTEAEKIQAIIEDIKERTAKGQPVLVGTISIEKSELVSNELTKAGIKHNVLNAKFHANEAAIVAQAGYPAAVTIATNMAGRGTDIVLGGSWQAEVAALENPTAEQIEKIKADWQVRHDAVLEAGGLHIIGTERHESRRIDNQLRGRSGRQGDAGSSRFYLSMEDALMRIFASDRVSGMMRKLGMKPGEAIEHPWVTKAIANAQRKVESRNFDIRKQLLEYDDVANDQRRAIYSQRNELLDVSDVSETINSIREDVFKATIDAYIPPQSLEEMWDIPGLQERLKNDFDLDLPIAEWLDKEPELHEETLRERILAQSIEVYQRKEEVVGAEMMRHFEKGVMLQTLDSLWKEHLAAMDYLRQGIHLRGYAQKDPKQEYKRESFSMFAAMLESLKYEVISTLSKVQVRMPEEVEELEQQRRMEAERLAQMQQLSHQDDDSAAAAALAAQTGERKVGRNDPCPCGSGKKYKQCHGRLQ

As for `CSCCC(CO)NC(=O)c1sc(-c2ccccc2Cl)nc1C` (stereo not drawn), the Percent Effect in assay [1] was -3.21%; in assay [2], 4%; in [3] it was 7.64%; in assay [4], 6.5%; with Trypanosoma cruzi it was -5.89%; in assay [5], -6.16%. Further, the Percent Effect is 11.3% in [6]; 6.86% in the assay filed under Homo sapiens; 1.06% in [7]; 7.69% in [8]; -4% in assay [9].
With `COCCC(=O)N1CCN(CCN(C)C)c2ncccc2C1`, the Percent Effect in assay [1] is -3.66%; in [2], 5.2%; in assay [3] it was 4.52%; in assay [4], 2.96%; in the assay on Trypanosoma cruzi, -0.492%; in assay [5] it was -2.76%. Moreover, the Percent Effect in [6] was 9.48%; in the assay listed under Homo sapiens, 0.361%; in [7], 4.3%; in assay [8], 8.64%; in assay [9] it was -1.22%.
Take `COCC(O)CNC(=O)c1coc(COc2ccc3sc(C)nc3c2)n1` (stereo not drawn): the Percent Effect is -0.0441% in assay [1]; 5.48% in assay [2]; 3.03% in assay [3]; 0.244% in [4]; -7.25% in the assay with Trypanosoma cruzi; 5.46% in [5]. Also, the Percent Effect was 14.7% in [6]; 44.1% in the assay filed under Homo sapiens; 5.38% in assay [7]; 15% in assay [8]; -1.23% in assay [9].
With `COc1c(CNCc2ccc(C(=O)N(C)C)cc2)c(C)nn1C`, the Percent Effect in assay [1] is -4.19%; in assay [2] it was 1.27%; in [3] it was 7.36%; in [4], -0.0396%; in the assay with Trypanosoma cruzi, 2.97%; in [5], 1.07%. For the same compound, the Percent Effect in [6] was 8.23%; in the assay filed under Homo sapiens, 27.1%; in [7], 3.12%; in [8], 7.59%; in assay [9] it was -4.86%.
For the compound `O=C1CC(c2ccc(C(=O)O)cc2)c2ncn(-c3ccccc3)c2N1` (stereo not drawn), the Percent Effect in assay [1] is -4.54%; in [2], 9.33%; in assay [3] it was -172%; in assay [4], -2.38%; in the assay with Trypanosoma cruzi, 0.786%; in assay [5], -8.63%. The Percent Effect is 19.2% in assay [6]; 2.29% in the assay listed under Homo sapiens; 9.52% in [7]; 7.69% in [8]; -7.97% in assay [9].
In the case of `CSCC(C)(O)CNC(=O)c1ccc(Br)cc1F` (stereo not drawn), the Percent Effect in assay [1] is -7.07%; in assay [2], 2.7%; in [3], -0.438%; in assay [4], 0.101%; with Trypanosoma cruzi it was 2.25%; in assay [5] it was 3.23%. The Percent Effect is 2.15% in [6]; -2.21% in the assay filed under Homo sapiens; 3.23% in assay [7]; 6.17% in assay [8]; -3.6% in assay [9].
Regarding `CN(C)C(=O)N1CCC2(CCCN(Cc3cnn(C)c3)C2)C1` (stereo not drawn), the Percent Effect in assay [1] was -3.04%; in [2], 0%; in [3] it was 12%; in [4], 1.42%; with Trypanosoma cruzi it was -2.83%; in [5], 0.955%. Also, the Percent Effect in assay [6] was 19%; in the assay listed under Homo sapiens, -3.73%; in assay [7] it was 1.08%; in [8], 5.13%; in assay [9] it was -0.435%.
On to `Fc1cnc(N2CCCC3(CN(Cc4ccncc4)CCO3)C2)nc1` (stereo not drawn), for which the Percent Effect in assay [1] was -2.51%; in assay [2], 13.3%; in assay [3], 12.9%; in [4] it was -0.573%; in the assay on Trypanosoma cruzi, -2.95%; in assay [5], 1.63%. Further, the Percent Effect in [6] was 12.2%; in the assay filed under Homo sapiens, 8.63%; in assay [7] it was 8.51%; in assay [8], 16.7%; in [9] it was -5.31%.
